Results from PubChem BioAssay.
For some assays here: Results with a measured potency or affinity are listed apart. Activity calls are given as the source filed them.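 How the source made its calls, unless noted: active means earlier screen potentiator hit that boosts the TRPC4 ion channel at some dose, with a dose response; inactive means no potentiation, no dose response, or not a prior hit.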

Tests used:
[1] = system: TRPC4 beta (transient receptor potential cation channel C4), mouse; test: TRPC4 cation channel opening, retest – cell-based, Fluo4 calcium, HEK293 TRPC4beta/mu-opioid, duplicates, 10 µM, confirmation (AID 2426;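 active means fluorescence ratio normalized to control raised more than 50% in primary screen plus both repeat runs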;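 on activation: percent rise of integrated ratio over buffer wells lacking compound which define 0%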); conditions: Fluo4 calcium fluorescence, at 10 µM; stronger effect = higher value
[2] = system: transient receptor potential cation channel C4 beta (TRPC4), mouse; test: TRPC4 cation channel opening, second retest – cell-based, second round, Fluo4, HEK293 TRPC4beta/mu-opioid, 1 µM, confirmation (AID 2461;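 active means primary screen active and over 50% activation in each of two duplicate runs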); conditions: Fluo4 calcium fluorescence, at 1 µM; stronger effect = higher value
[3] = system: TRPC4 (transient receptor potential cation channel C4 beta), mouse; test: potentiation of DAMGO EC20 TRPC4 response – cell-based, second round, Fluo-4, HEK293 TRPC4beta/mu-opioid, 1 µM, confirmation (AID 2554;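 active means primary screen hit whose fluorescence ratio, in both repeats, exceeds the weak agonist control mean by 3 SD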); conditions: DAMGO EC20, Fluo-4 calcium flux, at 1 µM; stronger effect = higher value
[4] = system: TRPC4 beta (transient receptor potential cation channel C4), mouse; test: potentiation of DAMGO EC20 TRPC4 response – cell-based, Fluo-4, HEK293 TRPC4beta/mu-opioid, confirmation (AID 2555;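 active means primary screen hit whose calcium fluorescence ratio, in both repeats, exceeds the weak agonist control mean by 3 SD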); conditions: DAMGO EC20, Fluo-4 calcium flux, at 10 µM; stronger effect = higher value
[5] = molecular target: Short transient receptor potential channel 4 (Mus musculus) (UniProt Q9QUQ5); test: blockers of DAMGO-evoked TRPC4 calcium flux – cell-based, Fluo4, HEK293 TRPC4beta/mu-opioid, confirmation (AID 2636;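 active means calcium signal cut by more than 3 SD below the full-agonist control yet still positive, in both repeats and the earlier primary screen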); conditions: at 10 µM; stronger effect = higher value
Short transient receptor potential channel 4 (Mus musculus), sequence (Q9QUQ5 whole entry, looked up): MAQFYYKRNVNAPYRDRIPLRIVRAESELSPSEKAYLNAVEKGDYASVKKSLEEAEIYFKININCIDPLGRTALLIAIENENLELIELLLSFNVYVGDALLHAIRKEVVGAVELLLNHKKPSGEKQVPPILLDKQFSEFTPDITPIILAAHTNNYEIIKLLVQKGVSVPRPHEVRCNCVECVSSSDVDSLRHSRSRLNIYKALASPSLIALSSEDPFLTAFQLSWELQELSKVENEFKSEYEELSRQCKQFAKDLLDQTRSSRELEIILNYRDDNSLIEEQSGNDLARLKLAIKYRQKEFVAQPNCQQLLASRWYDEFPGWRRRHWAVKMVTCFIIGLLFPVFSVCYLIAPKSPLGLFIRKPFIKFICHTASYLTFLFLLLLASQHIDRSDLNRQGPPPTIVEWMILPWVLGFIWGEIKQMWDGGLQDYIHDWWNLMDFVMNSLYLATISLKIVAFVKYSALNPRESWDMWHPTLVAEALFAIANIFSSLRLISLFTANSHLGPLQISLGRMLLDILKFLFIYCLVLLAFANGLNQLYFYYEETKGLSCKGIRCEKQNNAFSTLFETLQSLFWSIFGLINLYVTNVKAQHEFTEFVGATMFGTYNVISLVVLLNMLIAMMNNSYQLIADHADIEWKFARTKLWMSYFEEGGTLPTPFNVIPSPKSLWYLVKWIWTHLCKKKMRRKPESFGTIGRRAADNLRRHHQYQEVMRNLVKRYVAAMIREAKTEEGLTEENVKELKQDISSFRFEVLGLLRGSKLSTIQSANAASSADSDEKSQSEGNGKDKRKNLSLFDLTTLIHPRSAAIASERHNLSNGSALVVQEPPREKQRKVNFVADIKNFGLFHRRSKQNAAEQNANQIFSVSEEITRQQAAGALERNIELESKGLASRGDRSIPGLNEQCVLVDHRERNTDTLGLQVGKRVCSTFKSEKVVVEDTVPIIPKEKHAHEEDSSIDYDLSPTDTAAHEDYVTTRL

[6] = molecular target: Short transient receptor potential channel 4 (Mus musculus) (UniProt Q9QUQ5); test: blockers of DAMGO-evoked TRPC4 calcium flux – cell-based, second round, Fluo4, HEK293 TRPC4beta/mu-opioid, 1 µM, confirmation (AID 2637;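 active means calcium signal ratio cut to more than 3 SD under the fully stimulated control mean yet still positive, in both repeats and the primary screen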); conditions: at 1 µM; stronger effect = higher value
[7] = molecular target: Short transient receptor potential channel 4 (Mus musculus) (UniProt Q9QUQ5); test: calcium entry via TRPC4 opening agents – cell-based, HEK293 TRPC4/mu-opioid, Fluo-4 calcium, dose response (AID 434937;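 active means primary screen activator hit with a dose response curve and TRPC4 channel activation at any tested dose; inactive means no activation, no dose response, or not a primary hit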)
[8] = molecular target: Short transient receptor potential channel 4 (Mus musculus) (UniProt Q9QUQ5); test: potentiation of DAMGO-evoked TRPC4 calcium signal – cell-based, HEK293 TRPC4/mu-opioid, Fluo-4 calcium, EC20 DAMGO, dose response (AID 434941);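 further: calcium entry triggered by an EC20 dose of DAMGO at the co-expressed mu-opioid receptor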
[9] = molecular target: Short transient receptor potential channel 4 (Mus musculus) (UniProt Q9QUQ5); test: block of DAMGO-driven TRPC4 calcium entry – cell-based, HEK293 TRPC4/mu-opioid, Fluo-4 calcium, dose response (AID 434942;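 active means primary screen inhibitor hit that blocks the TRPC4 channel at some tested dose, yielding a dose curve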)
[10] = molecular target: Short transient receptor potential channel 6 (Mus musculus) (UniProt Q61143); test: TRPC6 blockade by TRPC4 inhibitor hits – cell-based, HEK293, membrane potential dye, duplicate, selectivity assay for TRPC4 inhibitor project, confirmation (AID 434948;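 active means active in primary screen and both duplicates, each dropping signal beyond three positive-control SD with fluorescence still positive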); conditions: HEK293 TRPC6, membrane potential dye fluorescence, at 10 µM, stimulated with maximal-effect acetylcholine; stronger effect = higher value
Short transient receptor potential channel 6 (Mus musculus), sequence (Q61143 whole entry, looked up): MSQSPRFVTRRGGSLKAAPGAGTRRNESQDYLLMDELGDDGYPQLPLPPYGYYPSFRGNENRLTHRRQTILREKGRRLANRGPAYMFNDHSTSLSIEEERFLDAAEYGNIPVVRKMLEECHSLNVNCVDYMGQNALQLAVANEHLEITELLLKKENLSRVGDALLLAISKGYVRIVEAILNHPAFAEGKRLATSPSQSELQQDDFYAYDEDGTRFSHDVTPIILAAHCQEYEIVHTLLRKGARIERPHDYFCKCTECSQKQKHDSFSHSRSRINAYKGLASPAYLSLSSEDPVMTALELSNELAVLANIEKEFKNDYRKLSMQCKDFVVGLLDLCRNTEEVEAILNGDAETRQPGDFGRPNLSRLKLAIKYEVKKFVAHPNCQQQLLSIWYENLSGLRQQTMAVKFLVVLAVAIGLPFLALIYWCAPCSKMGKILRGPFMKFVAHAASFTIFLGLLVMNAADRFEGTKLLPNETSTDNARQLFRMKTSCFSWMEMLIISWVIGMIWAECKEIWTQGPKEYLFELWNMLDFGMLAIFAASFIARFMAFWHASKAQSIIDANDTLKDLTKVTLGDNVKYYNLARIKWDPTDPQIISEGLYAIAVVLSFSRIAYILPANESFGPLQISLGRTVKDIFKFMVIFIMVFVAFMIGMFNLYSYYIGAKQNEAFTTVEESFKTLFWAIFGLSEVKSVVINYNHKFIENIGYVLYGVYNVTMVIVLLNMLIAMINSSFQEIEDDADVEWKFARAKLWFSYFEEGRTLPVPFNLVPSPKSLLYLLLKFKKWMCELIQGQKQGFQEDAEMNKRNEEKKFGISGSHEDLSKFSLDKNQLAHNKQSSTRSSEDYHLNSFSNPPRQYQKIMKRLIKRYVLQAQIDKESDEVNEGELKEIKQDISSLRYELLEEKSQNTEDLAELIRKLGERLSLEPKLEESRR

[11] = molecular target: Short transient receptor potential channel 6 (Mus musculus) (UniProt Q61143); test: TRPC6 opening by TRPC4 activator hits – cell-based, HEK293, membrane potential dye, duplicate, selectivity assay for TRPC4 activator project, confirmation (AID 434950;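 active means membrane potential signal rise above negative control mean plus 3 SD in both duplicates, also active in the earlier TRPC4 screen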;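 on activation: 0% = buffer only wells and 100% = acetylcholine maximal-effect wells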); conditions: HEK293 TRPC6, membrane potential fluorescence, at 10 µM; activation: stronger effect = higher value; outcome: activation
[12] = molecular target: Short transient receptor potential channel 6 (Mus musculus) (UniProt Q61143); test: positive modulators of mouse TRPC6 channel – HEK293 cells, membrane potential dye, duplicate, selectivity assay for TRPC4 potentiator project, confirmation (AID 434952;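 active means compound raising the membrane signal above positive-control mean plus 3 SD in both repeats, and a primary screen hit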); conditions: HEK293 TRPC6, membrane potential dye fluorescence, at 10 µM, maximal acetylcholine added after compound; stronger effect = higher value
[13] = molecular target: Short transient receptor potential channel 4 (Mus musculus) (UniProt Q9QUQ5); test: calcium flux activators in TRPC4/5HT1a cells, counter-screen for TRPC4 activator project, cell-based, second counter screen, HEK293 TRPC4/5HT1a, Fluo-4 (AID 434977;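 active means calcium signal rise above buffer-control mean plus 5 SD in both duplicates, and also a hit in the primary screen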;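 on activation: plate controls were assay buffer for no effect and maximal serotonin response for full effect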); conditions: Fluo-4 calcium flux, at 10 µM; stronger effect = higher value
[14] = serotonin-gated TRPC4 signal block – cell-based, second counter screen, HEK293 TRPC4/5HT1a, Fluo-4, counter-screen for TRPC4 inhibitor project, confirmation (AID 434978;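 active means primary screen active whose calcium signal fell more than 3 SD beyond the full-serotonin control mean in both duplicate plates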;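 further: serotonin given first at submaximal then at maximal dose after compound preincubation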); conditions: Fluo-4 calcium flux, at 10 µM, serotonin added to trigger calcium flux; stronger effect = higher value
[15] = system: TRPC4 (mouse), co-expressed with 5HT1a in HEK293; test: enhancement of serotonin-evoked TRPC4 response – cell-based, second counter screen, HEK293 TRPC4/5HT1a, Fluo-4, counter-screen for TRPC4 potentiator project, confirmation (AID 434979;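 active means signal rise over 3 SD above mean of control wells given weak agonist, in both repeats and first screen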); conditions: Fluo-4 calcium flux, at 10 µM, serotonin added at its EC20 dose; stronger effect = higher value
[16] = nonspecific calcium rise without TRPC4 – cell-based, HEK293 mu-opioid receptor line, counter-screen for TRPC4 activator project, confirmation (AID 449723;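 active means hit in primary screen, with calcium signal over 5 SD above buffer well mean in both duplicates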;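 further: counter screen cells carry the mu-opioid receptor alone and lack TRPC4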); conditions: HEK293 mu-opioid cells, Fluo-4 calcium fluorescence, at 10 µM; stronger effect = higher value
[17] = nonspecific potentiation of DAMGO calcium response – cell-based, HEK293 mu-opioid receptor line, counter-screen for TRPC4 allosteric potentiator project, confirmation (AID 449724;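 active means calcium signal rise more than 3 SD above the low-dose agonist control mean, in both duplicate plates and the primary screen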); conditions: HEK293 mu-opioid receptor cells, Fluo-4 calcium flux, at 10 µM, compound added before EC20 DAMGO stimulus; stronger effect = higher value

CCN1CCN(c2nc(N)c([N+](=O)[O-])c(Nc3ccc(C)cc3)n2)CC1
inactive: outcome [1] | outcome [2] | outcome [5] | outcome [6] | outcome [7] | outcome [8] | outcome [9] | outcome [10] | outcome [11] | outcome [12] | outcome [13] | outcome [14] | outcome [16] | outcome [17]
active: potentiation [3] 22% | potentiation [4] 13% | potentiation [15] 24.9%

CSc1ccc(S(=O)(=O)NCC(=O)OCC(=O)N(C)Cc2ccccc2)cc1[N+](=O)[O-]
inactive: outcome [1] | outcome [2] | outcome [3] | outcome [4] | outcome [5] | outcome [6] | outcome [7] | outcome [8] | outcome [9] | outcome [10] | outcome [11] | outcome [12] | outcome [13] | outcome [14] | outcome [15] | outcome [16] | outcome [17]

Cc1ccc(Cn2c(=N)c(C(=O)NCC3CCCO3)cc3c(=O)n4ccccc4nc32)cc1 (stereo unspecified)
active: potentiation [4] 47% | potentiation [15] 19.2%
inactive: outcome [1] | outcome [2] | outcome [3] | outcome [5] | outcome [6] | outcome [7] | outcome [8] | outcome [9] | outcome [10] | outcome [11] | outcome [12] | outcome [13] | outcome [14] | outcome [16] | outcome [17]

C=CCNC(=O)C(=O)NCC1CCCN1S(=O)(=O)c1cccs1 (stereo unspecified)
inactive: outcome [1] | outcome [2] | outcome [3] | outcome [4] | outcome [5] | outcome [6] | outcome [7] | outcome [8] | outcome [9] | outcome [10] | outcome [11] | outcome [12] | outcome [13] | outcome [14] | outcome [16] | outcome [17]
active: potentiation [15] 11.2%

COC(=O)c1cc(N2CCN(C)CC2)nc2ccccc12
inactive: outcome [1] | outcome [2] | outcome [3] | outcome [4] | outcome [5] | outcome [6] | outcome [7] | outcome [8] | outcome [9] | outcome [10] | outcome [11] | outcome [12] | outcome [13] | outcome [14] | outcome [15] | outcome [16] | outcome [17]

COC(=O)[C@@]12CCCCN1[C@H](c1ccc(-c3ccc(C(C)=O)cc3)cc1)[C@@H]1C(=O)N(C)C(=O)[C@@H]12
inactive: outcome [1] | outcome [2] | outcome [3] | outcome [4] | outcome [5] | outcome [6] | outcome [7] | outcome [8] | outcome [9] | outcome [10] | outcome [11] | outcome [12] | outcome [13] | outcome [14] | outcome [15] | outcome [16] | outcome [17]

Cc1ccc2oc(C(=O)N3CCC(O)(c4ccccc4)CC3)c(C)c2c1
active: potentiation [4] 11% | potentiation [15] 27.2%
inactive: outcome [1] | outcome [2] | outcome [3] | outcome [5] | outcome [6] | outcome [7] | outcome [8] | outcome [9] | outcome [10] | outcome [11] | outcome [12] | outcome [13] | outcome [14] | outcome [16] | outcome [17]

Cc1cc(Cl)cc(C)c1OCCCCCn1ccnc1
active: activation [1] 88% | activation [11] 47% | activation [13] 34%
inactive: outcome [2] | outcome [3] | outcome [4] | outcome [5] | outcome [6] | outcome [7] | outcome [8] | outcome [9] | outcome [10] | outcome [12] | outcome [14] | outcome [15] | outcome [16] | outcome [17]

Cc1sc2ncnc(SCC(=O)N(C)C3CCS(=O)(=O)C3)c2c1C (stereo unspecified)
active: potentiation [4] 24% | potentiation [15] 13.2%
inactive: outcome [1] | outcome [2] | outcome [3] | outcome [5] | outcome [6] | outcome [7] | outcome [8] | outcome [9] | outcome [10] | outcome [11] | outcome [12] | outcome [13] | outcome [14] | outcome [16] | outcome [17]

CC(=O)Nc1cccc(C(=O)OC(C(=O)c2ccc(C)cc2)c2ccccc2)c1 (stereo unspecified)
inactive: outcome [1] | outcome [2] | outcome [3] | outcome [4] | outcome [5] | outcome [6] | outcome [7] | outcome [8] | outcome [9] | outcome [10] | outcome [11] | outcome [12] | outcome [13] | outcome [14] | outcome [16] | outcome [17]
active: potentiation [15] 22.7%

Cc1cccc(OCCn2c(=O)sc3ccccc32)c1
inactive: outcome [1] | outcome [2] | outcome [3] | outcome [4] | outcome [5] | outcome [6] | outcome [7] | outcome [8] | outcome [9] | outcome [10] | outcome [11] | outcome [12] | outcome [13] | outcome [14] | outcome [15] | outcome [16] | outcome [17]

CCOC(=O)c1cnc2ccc(Cl)cc2c1NCCN(C)C
inactive: outcome [1] | outcome [2] | outcome [3] | outcome [4] | outcome [5] | outcome [6] | outcome [7] | outcome [8] | outcome [9] | outcome [10] | outcome [11] | outcome [12] | outcome [13] | outcome [14] | outcome [15] | outcome [16] | outcome [17]

Cc1ccc(/C=N/NC(=O)CSc2nc3ccccc3n2Cc2ccccc2)o1
inactive: outcome [1] | outcome [2] | outcome [3] | outcome [4] | outcome [5] | outcome [6] | outcome [7] | outcome [8] | outcome [9] | outcome [10] | outcome [11] | outcome [12] | outcome [13] | outcome [14] | outcome [15] | outcome [16] | outcome [17]
